# Sampled rows, rich in hits. Any-hit rate of the full collection: about 1.4%.
# LANA-H2A inh: blocks KSHV LANA binding to histone H2A/H2B | Q9QR71 | cell-free LANA-H2A/H2B peptide, fluorescence polarization | inhibition, % (concentration not given with the values) | 320,000 tested, 0.6% active | AID 2629; in the data active = inhibition mostly above about 10%, no sharp cut-off; inactive = mostly below about 6.7%
# ZTA DNA inh: counter-screen for EBNA-1 inhibitors: inhibitors of Epstein-Barr virus ZTA; inhibition, % at 11 µM; ZTA-DNA binding, fluorescence polarization; P03206; 320,000 tested, 0.15% active; AID 2234; in the data active = inhibition above about 33%
# EBNA-1 inh: blocks EBNA-1 binding to DNA; AID 1950; EBNA-1 DNA binding, fluorescence polarization; inhibition, % at 14.8 µM; 300,000 tested, 0.34% active; in the data active = inhibition above about 28%
# LYPLA1 counter: LYPLA1 (human) inhibition in PME1 counter-screen. O75608. recombinant LYPLA1, FP-Rh probe fluorescence polarization. inhibition, % at 5.9 µM. 320,000 tested, 0.16% active. AID 2174;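 active = inhibition above the mean of all tested compounds plus 3 SD, set per campaign, cut at about 14% in these data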;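 note: inhibitors block serine hydrolase probe labeling of LYPLA1 so polarization falls; 0% = enzyme with DMSO and 100% = wells lacking LYPLA1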
# Target sequence (O75608 whole entry, looked up): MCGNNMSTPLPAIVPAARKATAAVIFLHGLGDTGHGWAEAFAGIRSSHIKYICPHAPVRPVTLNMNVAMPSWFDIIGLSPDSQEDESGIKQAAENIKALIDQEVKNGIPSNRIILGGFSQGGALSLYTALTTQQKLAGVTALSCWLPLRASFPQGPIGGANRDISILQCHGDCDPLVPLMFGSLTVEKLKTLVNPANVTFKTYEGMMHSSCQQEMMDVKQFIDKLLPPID
# LYPLA2 inh: LYPLA2 (human) inhibition in PME1 counter-screen; O95372; recombinant LYPLA2, FP-Rh probe fluorescence polarization; inhibition, % at 5.9 µM; 320,000 tested, 0.38% active; AID 2177;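 active = inhibition above the screen-wide mean plus 3 SD, limit set per campaign, cut at about 26% in these data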;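 note: 0% = LYPLA2 with DMSO and 100% = wells lacking LYPLA2 enzyme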
# Target sequence (O95372 whole entry, looked up): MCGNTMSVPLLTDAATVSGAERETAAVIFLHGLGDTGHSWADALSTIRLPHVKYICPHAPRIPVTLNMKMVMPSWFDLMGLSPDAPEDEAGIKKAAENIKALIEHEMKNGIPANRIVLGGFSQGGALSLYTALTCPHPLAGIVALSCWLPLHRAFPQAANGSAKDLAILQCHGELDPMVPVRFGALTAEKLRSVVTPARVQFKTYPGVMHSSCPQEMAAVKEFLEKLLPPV
# The depositor's hits bear a star; x = not tested or not shown; + = active, no number; ! = repeats disagree.
SMILES,LANA-H2A inh,ZTA DNA inh,EBNA-1 inh,LYPLA1 counter,LYPLA2 inh
Cn1c(=O)c2c(ncn2CC(=O)Nc2nc(-c3ccccc3Cl)cs2)n(C)c1=O,3,-9,27*,-1,13
O=C(NCCc1ccc(F)cc1)N[C@@H](Cc1ccccc1)C(=O)O,-3,-11,-16,-3,-6
Cc1nc2ccc(N)cc2s1,2,-19,9,-1,-1
Cc1ccc(NC2=C/C(=N/S(=O)(=O)c3cccs3)c3ccccc3C2=O)cc1C,8,6,-10,-2,0
COc1cc(/C=C/C(=O)OC(C)C(=O)Nc2c(C)n(C)n(-c3ccccc3)c2=O)ccc1O (stereo unspecified),119*,3,-3,0,-1
CCN(CC)c1ccc(C(=O)O)cc1,2,-11,-13,2,10
CC(=O)OCCn1c2nc(=O)[nH]c(=O)c-2nc2cc(C)c(C)cc21,166*,x,x,x,x
O=C(N[C@@H]1CCC(=O)N(CC[C@H](Oc2ccccc2)c2ccccc2)CC1)OCc1ccccc1,-2,-1,9,-2,9
COc1cc(NC(=O)c2ccccc2)c(OC)cc1NC(=O)CN1C(=O)NC2(CCCCC2)C1=O,-6,10,x,-3,-6
Cc1csc(NC(=O)CSc2nc(=O)[nH]c3c2CCCC3)n1,1,2,6,-2,-3
COCCCNC(=O)CN(c1cc(OC)ccc1OC)S(=O)(=O)c1ccccc1,19*,-10,-7,1,4
COCCC1CCCCN1C(=O)c1cc(COc2ccc(C)nc2)on1 (stereo unspecified),45*,0,2,4,2
O=C(c1c[nH]c2ccccc12)N1CCOCC1,40*,-3,-6,-1,-3
COc1ccc(OC)c(NC(=O)CCn2cccc2)c1,3,16,3,3,-6
Oc1ccccc1CNc1cnc2ccccc2c1,20*,-12,1,-1,-2
O=C(Nc1ncc2c(n1)CC(c1ccco1)CC2=O)c1ccccc1 (stereo unspecified),44*,-14,-20,-3,0
O=C(COC(=O)c1ccccc1Cc1ccccc1)NC1CCS(=O)(=O)C1 (stereo unspecified),-1,-9,9,1,-1
C#CCOCCOCCOCCNc1nc(N2CCN(C(=O)CCCCCCCCCCNC(=O)[C@H]([C@@H](C)CC)n3cc(CCCCN=C(N)N)nn3)CC2)nc(N2CCN(C(=O)CCCCCCCCCCNC(=O)[C@H](CCCCN)n3cc(C[C@@H](C)CC)nn3)CC2)n1,-8,126*,3,-7,20
CCc1ccc(NC(=O)CNC(=O)[C@@H]2Cc3ccccc3CN2C(=O)OC(C)(C)C)cc1,1,1,-4,-2,1
CCN1/C(=C/C=C/C=C/C=C/c2sc3ccccc3[n+]2CC)Sc2ccccc21,-8,60*,42*,-19,-44
CCOC(=O)C1CCCN(C(=O)c2cc(COc3ccc(C)nc3)on2)C1 (stereo unspecified),18*,x,x,x,x
O=C(NCCc1ccc(Cl)cc1)C1CCC(=O)N1Cc1ccccc1Cl (stereo unspecified),13*,-4,-9,-4,-5
O=C(NC(CO)C(O)c1ccc([N+](=O)[O-])cc1)C(Cl)Cl (stereo unspecified),-10,-5,2,-1,2
N/C(=N\N=C\c1ccc(O)c(O)c1)c1nonc1N,18*,-5,-13,2,5
CCOC(=O)c1ccc(N2C(=O)C(O)=C(C(C)=O)C2c2ccc([N+](=O)[O-])cc2)cc1 (stereo unspecified),-2,0,-10,-3,-6
SMILES,LANA-H2A inh,ZTA DNA inh,EBNA-1 inh,LYPLA1 counter,LYPLA2 inh
Cc1c(C(C)NC(=O)c2cc(COc3cccc4cnccc34)on2)cnn1C (stereo unspecified),25*,12,0,-4,1
N#C/C(=C\c1cn(CCOc2ccccc2)c2ccccc12)C(=O)NCc1cccs1,6,-5,37*,-3,1
COc1ccc(-c2nc3ccccc3c(=O)n2CCCN2CCOCC2)cc1,16*,-26,0,4,9
O=C(Nc1ccnn1C1CCN(C(=O)c2cccc(C(F)(F)F)c2)CC1)C1CC1,17*,x,x,x,x
COc1ccc(C(=O)C2CCCN(Cc3cn[nH]c3-c3ccccc3)C2)cc1OC (stereo unspecified),5,3,-7,0,5
Fc1cccc(F)c1-n1c(CN2CCCC2)csc1=S,33*,2,5,-5,-2
CCN(Cc1nc2cc(Cl)ccc2c(=O)[nH]1)C(=O)c1cccc(NC(=O)c2cccs2)c1,6,6,x,-7,-13
NC(=O)c1nn(CC(=O)Nc2cccc(S(=O)(=O)N3CCCC3)c2)c(=O)c2ccccc12,-1,-16,x,0,5
COc1ccc(NC(=O)CSc2cn[nH]n2)c(OC)c1,34*,5,1,0,-1
C#CCO[C@@H]1C[C@H](n2ccc(NC(=O)c3ccccc3)nc2=O)O[C@@H]1CO,2,-4,1,0,7
N#Cc1cccc(C#N)c1Oc1ccc(S(=O)(=O)Nc2ccc(Cl)cc2)cc1,-2,-1,1,2,-2
Cc1cccc(-c2nc(CS(=O)CC(=O)NC3CCCC(C)C3C)c(C)o2)c1 (stereo unspecified),4,-4,0,0,-1
Cc1cc(-c2ccc(N=Nc3c(S(=O)(=O)O)cc4cc(S(=O)(=O)O)cc(N)c4c3O)c(C)c2)ccc1N=Nc1c(S(=O)(=O)O)cc2cc(S(=O)(=O)O)cc(N)c2c1O,13,181*,69*,-22,-19
Cc1cc(C)cc(NC(=O)c2cc(C)nc3ccccc23)c1,3,5,6,3,-2
Cc1nc(CCNS(=O)(=O)c2cccnc2)cs1,3,7,5,-4,-12
Cc1nc2ccc(NC(=O)[C@@H](NC(=O)c3c(F)cccc3F)C(C)C)cc2s1,+,-4,x,-2,3
Cc1ccc(S(=O)(=O)N(C)C)cc1NC(=O)COC(=O)/C=C/c1ccc(F)cc1,1,-6,-3,2,7
C[C@]12CC[C@@H]3c4cc(O)c(O)cc4CC[C@H]3[C@@H]1CC[C@@H]2O,29*,9,3,-3,-6
CC(=O)Nc1ccc(S(=O)(=O)NC2=C(N3CCN(Cc4ccccc4)CC3)C(=O)c3ccccc3C2=O)cc1,+,1,-1,-1,4
CCN(CC)c1ccc(N=Cc2cc(Br)ccc2O)cc1,3,184*,126*,-2,-2
O=C(c1cccc(S(=O)(=O)N2CCCC2)c1)N1CCN(Cc2ccccc2)CC1,6,7,x,1,2
CCOc1ccccc1N1CCN(C(=O)Nc2ccc(Cl)c(Cl)c2)CC1,4,11,7,-3,1
N#Cc1cnc(NN)nc1,165*,4,-8,-1,-10
O=C(CNC(=O)OCc1ccccc1)NC1CCCCCC1,17*,5,10,-5,-5
Cc1ccc(CNC(=O)C2CCC(=O)N(CCc3ccccc3)C2)s1 (stereo unspecified),18*,11,0,5,8
